Rows were chosen to be rich in hits. Some 27% of all compounds tested hit in one or more screens of this group.
sEH activator = soluble epoxide hydrolase activators, primary screen, biochemical, human sEH | purified human sEH enzymatic activity, activator screen | 91,000 tested, 0.04% active | activation, % at 2 µM | Bifunctional epoxide hydrolase 2 (Homo sapiens), P34913 | AID 717, 2007; in the data active = activation above about 37%
CYP2C19 act = human CYP2C19 activators, primary screen, biochemical, luminescence | activation factor at 5 µM | recombinant CYP2C19, luciferin-H EGE luminescence; active compounds read high; 0 = fully inhibited enzyme, 1 = untreated enzyme | 96,000 tested, under 10 active;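 active = activation factor of at least 2 at 5 µM in the primary screen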;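 also: 0 = wells with 2.5 mM tranylcypromine and 1 = vehicle-only wells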
Target sequence (P33261 whole entry, looked up): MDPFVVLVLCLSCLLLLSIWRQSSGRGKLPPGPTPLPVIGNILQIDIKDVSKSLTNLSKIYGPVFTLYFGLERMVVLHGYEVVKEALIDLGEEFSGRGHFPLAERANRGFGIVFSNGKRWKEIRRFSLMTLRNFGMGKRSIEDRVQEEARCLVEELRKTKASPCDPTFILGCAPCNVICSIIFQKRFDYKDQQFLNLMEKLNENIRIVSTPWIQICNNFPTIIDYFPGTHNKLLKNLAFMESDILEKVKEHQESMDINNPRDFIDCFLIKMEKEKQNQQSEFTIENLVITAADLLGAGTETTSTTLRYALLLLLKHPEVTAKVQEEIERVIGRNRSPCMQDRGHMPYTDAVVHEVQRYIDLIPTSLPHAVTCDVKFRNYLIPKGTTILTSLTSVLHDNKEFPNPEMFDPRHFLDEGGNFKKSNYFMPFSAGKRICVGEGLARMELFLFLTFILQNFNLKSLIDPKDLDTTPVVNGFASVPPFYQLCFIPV
sEH inhibitor = soluble epoxide hydrolase inhibitors, primary screen, biochemical, human sEH. inhibition, % at 2 µM. Bifunctional epoxide hydrolase 2 (Homo sapiens), P34913. recombinant human sEH enzymatic activity assay. 91,000 tested, 0.34% active; in the data active = inhibition above about 80%
CYP2C9 inhib = blockers of cytochrome P450 2C9 activity – biochemical, luminescence, ADME assay, primary screen; CYP2C9 Supersomes, luciferin-H conversion; AID 777, 2007; P11712; inhibition, % at 5 µM; 96,000 tested, 20% active;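 active = blocking of liver enzyme CYP2C9 beyond about 50% at 5 µM, limit read from the data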
CYP2C9 act = human CYP2C9 activators, primary screen, biochemical, luminescence | Cytochrome P450 2C9 (Homo sapiens), P11712 | recombinant CYP2C9, luciferin-H conversion; active compounds read high; factor 1 = untreated enzyme, 0 = blocked | 96,000 tested, 1.4% active | activation factor at 5 µM;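 active = activation factor of 2 or more for CYP2C9 at a 5 µM dose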;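 also: 0 = sulfaphenazole-blocked wells and 1 = vehicle-only wells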
CYP2C19 inh = blockers of cytochrome P450 2C19 activity – biochemical, luminescence, ADME assay, primary screen | CYP2C19 Supersomes, luciferin-H EGE luminescence, 30 min | inhibition, % at 5 µM | 96,000 tested, 21% active | AID 778, 2007;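 active = CYP2C19 inhibition above a set limit at 5 µM in the primary screen, cut at about 50% in these data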;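 also: plate controls were negative control wells for no effect and 2.5 mM tranylcypromine positive control for full effect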
The depositor's hits bear a star; . = no result shown.

SMILES	sEH activator	CYP2C19 act	sEH inhibitor	CYP2C9 inhib	CYP2C9 act	CYP2C19 inh
Cc1nc2nc(-c3ccccc3)cc(=O)n2[nH]1	1	0.6	-2	20	0.8	39
COc1ccc(C(=O)Nc2cccc(C(C)=O)c2)cc1OC	.	0.6	.	9	0.9	41
CCC(C)N1CC23C=CC(O2)C(C(=O)OCc2ccccc2)C3C1=O (stereo not drawn)	-10	1.1	9	47	0.5	-5
CCCN1C(=O)c2cc(C(=O)NCCc3cccc(C)c3)ccc2C1O (stereo not drawn)	-67	0.7	67	34	0.7	27
O=C(CCn1c(=O)sc2ccccc21)Nc1nccs1	-5	0.2	7	-9	1.1	84*
CCOC(=O)c1nn(-c2ccccc2)c(=O)c(C#N)c1C	4	0.3	-1	9	0.9	70*
COc1cc2[nH]c(=O)n(CCCCCC(=O)N3CCN(c4ccccn4)CC3)c(=O)c2cc1OC	7	0.7	-8	38	0.6	32
COCCN(C(=O)Cc1cccs1)C(C(=O)NCc1ccc(OC)cc1)c1ccc(C(C)C)cc1 (stereo not drawn)	.	0.5	.	69*	0.3	48
CCOC(=O)c1c(-c2ccccc2)csc1NC(=O)c1ccc(N2C(=O)CCC2=O)cc1	20	0.8	-16	50*	0.5	15
O=C(O)CCN1C(=O)c2ccc(Oc3ccc4c(c3)C(=O)N(CCC(=O)O)C4=O)cc2C1=O	-7	1	8	-11	1.1	3
O=C(Nc1nc(-c2ccco2)c(-c2ccco2)s1)C1CC(=O)N(c2ccc3c(c2)OCCO3)C1 (stereo not drawn)	.	0.3	.	94*	0.1	71*
CCCc1ncc(C(O)c2cccc3ccccc23)n1C (stereo not drawn)	1	0.4	4	40	0.6	61*
Cn1c(=O)c2c(ncn2CC(O)CNc2ccc(Br)cc2)n(C)c1=O (stereo not drawn)	-5	0.3	3	46	0.5	75*
COC(=O)C(Cc1cnc(Cl)s1)(C(=O)OC)c1ccc([N+](=O)[O-])cc1	-4	0.1	2	73*	0.3	91*
CC1CC(C)CN(S(=O)(=O)c2ccc(C(=O)Nc3nnc(-c4cccs4)o3)cc2)C1 (stereo not drawn)	-15	1.1	16	1	1	-11
CSCC[C@H](NC(=O)CCNC(C)=O)c1nc2ccccc2[nH]1	8	1	-8	-12	1.1	-2
CC(=O)Nc1nc2ccccc2n1Cc1ccccc1C	3	0.2	-5	13	0.9	82*
CCN(CC)S(=O)(=O)c1csc(C(=O)Nc2ccccn2)c1	2	0.3	-3	81*	0.2	67*
COc1ccc(OC)c2sc(NC(=O)c3ccc(Cl)s3)nc12	21	0.9	-23	22	0.8	9
Nc1c(C(=O)NCc2ccco2)c2nc3ccccc3nc2n1CCc1ccccc1F	-11	0.6	8	52*	0.5	38
O=C(Cn1nnc2ccccc21)NCc1ccccc1	-7	0.8	10	-14	1.1	24
Cc1onc(-c2c(Cl)cccc2Cl)c1C(=O)NCC1CCCO1 (stereo not drawn)	0	0.8	1	18	0.8	25
CCSC1=C(C#N)C(c2ccccc2Cl)CC(=O)N1 (stereo not drawn)	5	0.7	-5	18	0.8	30
CSc1nc2nc3c(c(=O)n2[nH]1)CCCC3	10	1.1	-10	11	0.9	-7
Cc1ccc(NC(=O)CCNS(=O)(=O)c2cccc3nonc23)cc1	.	0.6	.	26	0.7	41
COc1ccc(OC)c(-c2nnc(SCC(=O)NC3CCCCC3)o2)c1	.	0.6	.	23	0.8	43
CCNC(=O)CSc1nnc(-c2cccc(S(=O)(=O)N(CC)CC)c2)n1CCc1ccccc1	-13	1.2	11	12	0.9	-17
CCOc1ccccc1NC(=O)CN(Cc1ccccc1)S(C)(=O)=O	-2	0.1	0	42	0.6	94*
CC1=C(C(=O)Nc2cccnc2)C(c2ccc(C(C)C)cc2)n2ncnc2N1 (stereo not drawn)	-1	.	1	.	.	.
CCOC(=O)c1sc(NC(=O)CSc2nc3c(c(-c4ccc(OC)cc4)c2C#N)CCCC3)c(C#N)c1C	.	0.7	.	64*	0.4	30

Compound activity (PubChem BioAssay)
